A short description of test [1]: qHTS assay for small molecule agonists of the p53 signaling pathway (AID 651631; calls by dose curve; further: nearly all actives have a fitted effect of over 15% in size). An outline of the steps: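 HCT-116 p53RE-bla reporter line, 16 h compound treatment at 37 °C, then fluorescence after 2 h with B/G FRET substrate.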
For orientation: Quantitative high-throughput screening tests each substance at several concentrations.

Test [2] in a line: qHTS assay for small molecules that induce genotoxicity in human embryonic kidney cells expressing luciferase-tagged ATAD5 (AID 651632). Further: nearly all actives have a fitted effect of over 15% in size. Put shortly:
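Concentration-response screen for ATAD5 upregulation in HEK293T luciferase reporter cells; 16 hr treatment at 37C, then luminescence after 30 min with Amplite at room temperature.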

Test [3] in a line: qHTS assay for small molecule agonists of the p53 signaling pathway - cell viability (AID 651633; calls by dose curve;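 further: p53RE-bla HCT reporter cells with a stable beta-lactamase p53 reporter; nearly all actives have a fitted effect of over 30% in size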). An outline of the steps:
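Viability counter-read: CellTiter-Glo luminescence (30 min, room temperature) in the same p53RE-bla plates. These plates had been exposed to compounds for 16 h at 37 C.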

Test [4] in a line: qHTS assay for small molecules that induce genotoxicity in human embryonic kidney cells expressing luciferase-tagged ATAD5 - cell viability (AID 651634; calls by dose curve; further: nearly all actives have a fitted effect of over 25% in size). An outline of the steps:
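15.5 hr compound or vehicle exposure of HEK293T cells expressing luciferase-tagged ATAD5 at 37C; live-cell protease activity is read by fluorescence after 30 min of CellTiter-Fluor.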

A short description of test [5]: qHTS assay for small molecule disruptors of the mitochondrial membrane potential - cell viability (AID 720634; calls by dose curve;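 further: human HepG2 liver cancer cells; nearly all actives have a fitted effect of over 20% in size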). An outline of the steps: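 In this qHTS format, HepG2 cells plated overnight were pinned with compound, incubated 1 hr, and assayed for ATP luminescence with CellTiter-Glo after m-MPI dye addition.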
The nature of test [6]: qHTS assay to test for compound auto fluorescence at 590 nm (red) in HepG2 cells (AID 720674). Put shortly:
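1 hr compound incubation on HepG2 cells, 37 C, 5% CO2; plate read ex 540 nm / em 590 nm; intensities reported as Rose Bengal sodium equivalents.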

Test [7] can be described thus: qHTS assay to test for compound auto fluorescence at 535 nm (green) in HepG2 cells (AID 720675).
Test [8] in a line: qHTS assay to test for compound auto fluorescence at 460 nm (blue) in HEK293 cells (AID 720678). An outline of the steps:
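HEK293 cells (2,000 per well, medium with 10% dialyzed FBS) attached for 4-5 hr at 37C, then received compound and stood overnight at 37C, 5% CO2. Blue fluorescence was read at Ex/Em 405/460 nm and expressed relative to triamterene.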

Test [9] can be described thus: qHTS assay to test for compound auto fluorescence at 590 nm (red) in HEK293 cells (AID 720679). Put shortly:
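HEK293 cells (2,000/well, medium with 10% dialyzed FBS) attached for 4-5 hr at 37C, received 23 nL compound and were incubated overnight at 37C, 5% CO2. Red fluorescence was then read at 540/590nm Ex/Em, referenced to Rose Bengal sodium.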

A short description of test [10]: qHTS assay to test for compound auto fluorescence at 535 nm (green) in HEK293 cells (AID 720680).
Test [11] can be described thus: qHTS assay to test for compound auto fluorescence at 460 nm (blue) in HEK293 cell free culture (AID 720681). An outline of the steps:
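Blue fluorescence (Ex 405/Em 460 nm, triamterene-equivalent) was read immediately after pin transfer of compound or DMSO into medium (DMEM, 10% FBS) without cells.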

Test [12] is described as follows: qHTS assay to test for compound auto fluorescence at 535 nm (green) in HEK293 cell free culture (AID 720682). An outline of the steps:
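Steps: dispense DMEM/10% FBS into empty wells; pin in compound or DMSO; measure fluorescence at 485/535 nm. Values are fluorescein equivalents.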

A short description of test [13]: qHTS assay to test for compound auto fluorescence at 590 nm (red) in HEK293 cell free culture (AID 720683). An outline of the steps: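 Red-channel autofluorescence of compounds in culture medium (DMEM, 10% FBS), no cells, measured at 540/590 nm. Rose Bengal sodium is the reference fluorophore for equivalence.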
Test [14] can be described thus: qHTS assay to test for compound auto fluorescence at 590 nm (red) in HepG2 cell free culture (AID 720684). Put shortly: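 Cell-free; medium MEM + 10% FBS; compound or DMSO added by pintool; read Ex 540/Em 590 nm; Rose Bengal sodium as red reference fluorophore.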
The nature of test [15]: qHTS assay to test for compound auto fluorescence at 460 nm (blue) in HepG2 cell free culture (AID 720685). An outline of the steps: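 Cell-free plates of MEM plus 10% FBS received 23 nL compound or DMSO vehicle; blue-channel (405/460 nm) intensity scored against triamterene as reference fluorophore.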
The nature of test [16]: qHTS assay to test for compound auto fluorescence at 535 nm (green) in HepG2 cell free culture (AID 720686).
A short description of test [17]: qHTS assay to test for compound auto fluorescence at 460 nm (blue) in HepG2 cells (AID 720687). An outline of the steps: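 Blue-channel autofluorescence (Ex/Em 405/460 nm, triamterene-equivalent) was measured after 1 hr compound exposure at 37 C, 5% CO2. Cells were HepG2, plated overnight at 37 C in MEM plus 10% FBS.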
The target of test [18] is Glucocorticoid receptor (Homo sapiens) (UniProt P04150). Put plainly: qHTS assay to identify small molecule agonists of the glucocorticoid receptor (GR) signaling pathway (AID 720691; active means well fitted activation curve with a large enough effect in the signal ratio in the repeat runs, not every such curve was filed as active; the % refers to the signal ratio). The note with it: GR-bla HeLa, beta-lactamase reporter ratio, 18 h; activation: at 62.4 µM (top of the series). Put shortly: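 Measures GR pathway activation through a GRE-beta-lactamase reporter stably integrated in HeLa cells, with 18 h compound treatment at 37 C and fluorescence detection using a FRET substrate.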
Glucocorticoid receptor (Homo sapiens), sequence (P04150 whole entry, looked up): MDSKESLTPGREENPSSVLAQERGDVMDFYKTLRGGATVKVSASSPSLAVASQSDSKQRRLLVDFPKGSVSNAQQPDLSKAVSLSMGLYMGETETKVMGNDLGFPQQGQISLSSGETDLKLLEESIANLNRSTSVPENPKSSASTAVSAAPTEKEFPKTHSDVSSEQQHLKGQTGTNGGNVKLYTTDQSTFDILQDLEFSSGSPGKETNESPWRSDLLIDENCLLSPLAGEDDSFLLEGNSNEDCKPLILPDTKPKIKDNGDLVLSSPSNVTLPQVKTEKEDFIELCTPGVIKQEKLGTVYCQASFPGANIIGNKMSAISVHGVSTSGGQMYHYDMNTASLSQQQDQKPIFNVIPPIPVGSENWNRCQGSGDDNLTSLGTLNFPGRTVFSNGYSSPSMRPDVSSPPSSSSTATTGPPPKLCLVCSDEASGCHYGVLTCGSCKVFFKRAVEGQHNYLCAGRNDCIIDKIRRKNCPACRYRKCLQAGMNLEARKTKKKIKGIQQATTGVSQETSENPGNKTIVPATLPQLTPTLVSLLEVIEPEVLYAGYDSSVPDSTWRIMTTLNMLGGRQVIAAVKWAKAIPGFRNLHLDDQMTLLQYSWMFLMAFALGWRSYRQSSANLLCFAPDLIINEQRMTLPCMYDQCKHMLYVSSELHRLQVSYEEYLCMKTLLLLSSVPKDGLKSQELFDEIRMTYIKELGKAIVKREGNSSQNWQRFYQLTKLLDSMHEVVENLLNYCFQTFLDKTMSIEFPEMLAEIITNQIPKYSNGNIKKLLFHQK

Test [19] has the same target. Put plainly: qHTS assay to identify small molecule antagonists of the glucocorticoid receptor (GR) signaling pathway (AID 720692; active means well fitted inhibition curve with a large enough effect in the signal ratio in the repeat runs, not every such curve was filed as active; the % refers to the signal ratio). An outline of the steps: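 Tox21 10K library screened in concentration-response for blockade of dexamethasone (5 nM final)-induced GRE-bla reporter activity in HeLa cells; 18 h treatment, fluorescence read.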
The nature of test [20]: qHTS assay for small molecule disruptors of the mitochondrial membrane potential (AID 720635). Further: potency means the concentration at half of the fitted maximal effect. Put shortly:
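Mitochondrial membrane potential tracked with Mito-MPS dye, red aggregates (ex 540/em 590 nm) against green monomers (ex 490/em 535 nm). Compound treatment 1 hr at 37C, dye 30 min in HepG2.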

Values without a mark were called inactive. Inconclusive results are not listed. Activity calls are given as the source filed them. Unless noted, the call rests on the fitted dose curve; in most records, active means well fitted curve in the direction sought with a large enough effect in the repeat runs; inconclusive means weak or mixed curves; inactive means no such curve, though single readings can be large; an effect the other way counts as inactive or inconclusive.
On the % scale 0 is the no-effect control and ±100 the full control effect.

Take `CNC(C)(C)Cc1ccccc1`: the Potency result in test [1], in test [2], in test [3], in test [4], in test [5] and in test [18] was “inactive” throughout. Also, the Potency entry in test [19] is “inactive”. In addition, in test [6], the fluorescence, relative to Rose Bengal is -0.065% [at 18.6 µM]. In addition, the values for the fluorescence, % of fluorescein control in test [7] and in test [16] were -0.216% [at 18.6 µM] and 0.134% [at 18.6 µM], respectively. Besides, in test [8], the fluorescence, % of triamterene is 0.0048% [at 18.6 µM]. Also, the fluorescence, % of fluorescent control was 0.101% [at 18.6 µM] in [9]; -0.0376% [at 18.6 µM] in test [11]; -0.277% [at 18.6 µM] in test [13]; -0.0785% [at 18.6 µM] in test [15]; -0.0567% [at 18.6 µM] in test [17]. Besides, the fluorescence, % of fluorescein in test [10] was 0.0122% [at 18.6 µM]. The activity change in test [12] was 0.136% [at 18.6 µM]. The fluorescence, % of Rose Bengal in [14] was -0.143% [at 18.6 µM].

Turning to `CCOP(=O)(OCC)Oc1cc(C)nc(C(C)C)n1`, the Potency result in test [1], in test [2], in test [3], in test [4], in test [5] and in [20] was “inactive” in each case. Moreover, the Potency entry in test [7], in [8], in [11], in [15], in test [16] and in test [17] was “inactive” in each case. For the same molecule, the Potency result in test [18] was “inactive”. The call in test [6], in test [10], in test [12], in [13] and in test [14] was inactive.

With `O=C(NC(=O)c1ccccc1Cl)Nc1ccc(OC(F)(F)F)cc1`, the Potency result in test [1], in test [2], in [3], in test [4], in [5] and in test [20] was “inactive” throughout. Moreover, the Potency result in test [7], in test [8], in test [11], in test [15], in test [16] and in test [17] was “inactive” throughout. Moreover, the Potency result in test [18] and in test [19] was “inactive” each time. For the same molecule, the molecule was called inactive in test [6], in [9], in test [10], in test [12] and in [13].

`CC(C)(C)c1ccc(OP(=O)(Oc2ccccc2)Oc2ccccc2)cc1`: the Potency entry in test [1], in [2], in [3], in test [4], in test [7] and in [8] was “inactive” each time. Moreover, the Potency entry in test [11], in test [15], in [16] and in test [17] was “inactive” throughout. In test [20], the Potency was 9.75 µM (active). In addition, the result in test [6], in test [9], in test [10], in [12], in test [13] and in test [14] was inactive.

With `CCOP(=S)(NC(C)C)Oc1ccccc1C(=O)OC(C)C` (stereo unspecified), the Potency result in [1], in test [2], in test [3], in [4], in test [7] and in test [8] was “inactive” throughout. In addition, the Potency entry in test [11], in test [15], in test [16], in test [17] and in test [18] was “inactive” in each case. In test [20], the Potency is 27.3 µM (active). The outcome in [6], in test [9], in test [10], in [12], in test [13] and in test [14] was inactive.

As to `O=P(Cl)(Cl)Cl`, the Potency result in test [1], in test [2], in test [3], in test [4], in [5] and in test [20] was “inactive” in each case. The Potency entry in test [7], in [8], in test [11], in test [15], in test [16] and in [17] was “inactive” in each case. Besides, the Potency entry in [18] and in test [19] was “inactive” throughout. Moreover, the outcome in test [6], in test [9], in test [10], in test [12], in test [13] and in test [14] was inactive.

With `O=[N+]([O-])c1ccccc1-c1ccccc1`, the Potency entry in test [1], in test [2], in test [3], in [4], in test [5] and in [20] was “inactive” in each case. The Potency entry in [7], in test [8], in test [11], in test [15], in test [16] and in test [17] was “inactive” in each case. Moreover, the molecule was classed as inactive in test [6], in test [10] and in test [12].

The values above are taken from PubChem BioAssay (Tox21).
